{"source": "the supplement of paper PMC9262897", "about": "“Low-cost anti-mycobacterial drug discovery using engineered E. coli” (Nature Communications, 2022)", "note": "Counter-ions that a name gives are not always drawn. ± gives the standard deviation of the averaged measurements."}
{"test_system": "E. coli TESEC Mtb DapB", "assay": "growth (OD600 after 10 h); higher = more growth (less inhibition)", "conditions": "arabinose induction (level): Low; compound 0.1 mM; raw OD600 reference: median of DMSO wells 0.227, cell-free background 0.041", "procedure": "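TESEC E. coli strains in which the native enzyme is deleted and replaced by arabinose-inducible Mtb Asd, DapB, CysH or TrpD, each grown in its selective medium. Strains were screened against the Prestwick library at 0.1 mM and 1% DMSO in 384-well format at low and high arabinose induction. Growth is read as OD600 after 10 h in triplicate.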"}
{"smiles": "CN1CCc2cccc3c2[C@H]1Cc1ccc(O)c(O)c1-3", "note": "[R(-) Apomorphine hydrochloride hemihydrate]", "growth": "0.174 ± 0.021"}
{"smiles": "CN1CCCN(C(c2ccccc2)c2ccc(Cl)cc2)CC1", "note": "(centres undefined) [Homochlorcyclizine dihydrochloride]", "growth": "0.215 ± 0.039"}
{"smiles": "Cc1ncc(CO)c(CO)c1O", "note": "[Pyridoxine hydrochloride]", "growth": "0.239 ± 0.04"}
{"smiles": "O=C(NCC(O)CO)c1c(I)c(C(=O)NCC(O)CO)c(I)c(N(CCO)C(=O)CO)c1I", "note": "(centres undefined) [Ioversol]", "growth": "0.256 ± 0.028"}
{"smiles": "C[C@@H]1[C@H](O)[C@@H](C)/C=C/C=C/C=C/C=C/C=C/C=C/C=C/[C@H](O[C@@H]2O[C@H](C)[C@@H](O)[C@H](N)[C@@H]2O)C[C@@H]2O[C@](O)(C[C@@H](O)C[C@@H](O)[C@H](O)CC[C@@H](O)C[C@@H](O)CC(=O)O[C@H]1C)C[C@H](O)[C@H]2C(=O)O", "note": "[Amphotericin B]", "growth": "0.237 ± 0.046"}
{"smiles": "C=Cc1c(C)c2cc3nc(cc4[nH]c(cc5nc(cc1[nH]2)C(C)=C5CCC(=O)O)c(CCC(=O)OC)c4C)[C@@]1(C)C3=CC=C(C(=O)OC)C1C(=O)OC.C=Cc1c(C)c2cc3nc(cc4[nH]c(cc5nc(cc1[nH]2)C(C)=C5CCC(=O)OC)c(CCC(=O)O)c4C)[C@@]1(C)C3=CC=C(C(=O)OC)C1C(=O)OC", "note": "(some centres undefined) [Verteporfin]", "growth": "0.277 ± 0.043"}
{"smiles": "CC(C)C[C@H](NC(=O)[C@@H](O)[C@H](N)Cc1ccccc1)C(=O)O", "note": "[Ubenimex]", "growth": "0.229 ± 0.015"}
{"smiles": "CC(COc1ccccc1)N(CCCl)Cc1ccccc1", "note": "(centres undefined) [Phenoxybenzamine hydrochloride]", "growth": "0.228 ± 0.011"}
{"smiles": "CN(C)CCCOc1nn(Cc2ccccc2)c2ccccc12", "note": "[Benzydamine hydrochloride]", "growth": "0.216 ± 0.051"}
{"smiles": "CC1CS(=O)(=O)CCN1/N=C/c1ccc([N+](=O)[O-])o1", "note": "(centres undefined) [Nifurtimox]", "growth": "0.251 ± 0.019"}
{"smiles": "NCC[C@H](O)C(=O)N[C@@H]1C[C@H](N)[C@@H](O[C@H]2O[C@H](CN)[C@@H](O)[C@H](O)[C@H]2O)[C@H](O)[C@H]1O[C@H]1O[C@H](CO)[C@@H](O)[C@H](N)[C@H]1O", "note": "[Amikacin hydrate]", "growth": "0.0518 ± 0.0032"}
{"smiles": "Cc1cn([C@H]2C[C@H](N=[N+]=[N-])[C@@H](CO)O2)c(=O)[nH]c1=O", "note": "[Zidovudine, AZT]", "growth": "0.0825 ± 0.0056"}
{"smiles": "NC1CCN(c2nc3c(cc2F)c(=O)c(C(=O)O)cn3-c2ccc(F)cc2F)C1", "note": "(centres undefined) [Tosufloxacin hydrochloride]", "growth": "0.0526 ± 0.0037"}
{"smiles": "CC[C@H](C)C(=O)O[C@H]1C[C@H](O)C=C2C=C[C@H](C)[C@H](CC[C@@H](O)C[C@@H](O)CC(=O)O)[C@H]21", "note": "[Pravastatin]", "growth": "0.225 ± 0.025"}
{"smiles": "CC(NCCC(c1ccccc1)c1ccccc1)c1ccccc1", "note": "(centres undefined) [Fendiline hydrochloride]", "growth": "0.0491 ± 0.0046"}
{"smiles": "CCN1CCCC(OC(=O)C(c2ccccc2)c2ccccc2)C1", "note": "(centres undefined) [Piperidolate hydrochloride]", "growth": "0.182 ± 0.0083"}
{"smiles": "COc1ccc(C(=O)NCc2ccc(OCCN(C)C)cc2)cc1OC", "note": "[Itopride]", "growth": "0.268 ± 0.025"}
{"smiles": "CCCCOc1ccc(C(=O)CCN2CCCCC2)cc1", "note": "[Dyclonine hydrochloride]", "growth": "0.176 ± 0.012"}
{"smiles": "CC(C)C(=O)c1c(C(C)C)nn2ccccc12", "note": "[Ibudilast]", "growth": "0.208 ± 0.038"}
{"smiles": "CC(O)(P(=O)(O)O)P(=O)(O)O", "note": "[Etidronic acid, disodium salt]", "growth": "0.26 ± 0.015"}
{"smiles": "Nc1ccc(O)c(C(=O)O)c1", "note": "[Mesalamine]", "growth": "0.213 ± 0.021"}
{"smiles": "CC=CC1=C(C(=O)O)N2C(=O)[C@@H](NC(=O)[C@H](N)c3ccc(O)cc3)[C@H]2SC1", "note": "[Cefprozil]", "growth": "0.255 ± 0.039"}
{"smiles": "O=C(OCC(O)CO)c1ccccc1Nc1ccnc2cc(Cl)ccc12", "note": "(centres undefined) [Glafenine hydrochloride]", "growth": "0.276 ± 0.059"}
{"smiles": "CC1Cc2ccccc2N1NC(=O)c1ccc(Cl)c(S(N)(=O)=O)c1", "note": "(centres undefined) [Indapamide]", "growth": "0.216 ± 0.021"}
{"smiles": "CN(C)CCN1C(=O)c2ccccc2N(C)c2ccccc21", "note": "[Dibenzepine hydrochloride]", "growth": "0.187 ± 0.0044"}
{"smiles": "CO[C@@]1(NC(=O)Cc2cccs2)C(=O)N2C(C(=O)O)=C(COC(N)=O)CS[C@@H]21", "note": "[Cefoxitin sodium salt]", "growth": "0.0492 ± 0.0059"}
{"smiles": "CCC1(c2ccccc2)NC(=O)N(C)C1=O", "note": "(centres undefined) [Mephenytoin]", "growth": "0.24 ± 0.037"}
{"smiles": "CCN(CC)CC#CCOC(=O)C(O)(c1ccccc1)C1CCCCC1", "note": "(centres undefined) [Oxybutynin chloride]", "growth": "0.172 ± 0.034"}
{"smiles": "COC(=O)[C@H](c1ccccc1Cl)N1CCc2sccc2C1", "note": "[Clopidogrel]", "growth": "0.159 ± 0.012"}
{"smiles": "CN(C)CCOc1ccc(/C(=C(/CCCl)c2ccccc2)c2ccccc2)cc1", "note": "[Toremifene]", "growth": "0.0508 ± 0.001"}
{"smiles": "O=C1c2ccccc2S(=O)(=O)N1CCCCN1CCN(c2ncccn2)CC1", "note": "[Ipsapirone]", "growth": "0.221 ± 0.021"}
{"smiles": "COc1ccc(-c2cc(=S)ss2)cc1", "note": "[Anethole-trithione]", "growth": "0.218 ± 0.011"}
{"smiles": "CCCc1nc2c(C)cc(-c3nc4ccccc4n3C)cc2n1Cc1ccc(-c2ccccc2C(=O)O)cc1", "note": "[Telmisartan]", "growth": "0.307 ± 0.039"}
{"smiles": "CSc1ccc2c(c1)N(CCC1CCCCN1C)c1ccccc1S2", "note": "(centres undefined) [Thioridazine hydrochloride]", "growth": "0.0782 ± 0.052"}
{"smiles": "CCOC(=O)c1ccc(N)cc1", "note": "[Benzocaine]", "growth": "0.24 ± 0.034"}
{"smiles": "Cc1cc2c(cc1S(N)(=O)=O)S(=O)(=O)CCC2", "note": "[Meticrane]", "growth": "0.281 ± 0.079"}
{"smiles": "CC(C)COCC(CN(Cc1ccccc1)c1ccccc1)N1CCCC1", "note": "(centres undefined) [Bepridil hydrochloride]", "growth": "0.04587 ± 0.00031"}
{"smiles": "NC[C@H]1O[C@H](O[C@H]2[C@H](O[C@@H]3O[C@H](CO)[C@@H](O)[C@H]3O)[C@@H](O)[C@H](N)C[C@@H]2N)[C@H](N)[C@@H](O)[C@@H]1O", "note": "[Ribostamycin sulfate salt]", "growth": "0.226 ± 0.016"}
{"smiles": "N=C(N)NS(=O)(=O)c1ccc(N)cc1", "note": "[Sulfaguanidine]", "growth": "0.249 ± 0.032"}
